Out of some 310,000 compounds screened, about 14,000 (4.5%) showed an effect of 50% or more. The effect is printed as a negative number. The full list was thinned out, with strong results kept by preference.
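Also: peak tail current of the secondary pulse compared with the same well before compound.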

Chain of human ether-à-go-go-related gene (hERG) potassium channel (Q12809 whole entry, looked up): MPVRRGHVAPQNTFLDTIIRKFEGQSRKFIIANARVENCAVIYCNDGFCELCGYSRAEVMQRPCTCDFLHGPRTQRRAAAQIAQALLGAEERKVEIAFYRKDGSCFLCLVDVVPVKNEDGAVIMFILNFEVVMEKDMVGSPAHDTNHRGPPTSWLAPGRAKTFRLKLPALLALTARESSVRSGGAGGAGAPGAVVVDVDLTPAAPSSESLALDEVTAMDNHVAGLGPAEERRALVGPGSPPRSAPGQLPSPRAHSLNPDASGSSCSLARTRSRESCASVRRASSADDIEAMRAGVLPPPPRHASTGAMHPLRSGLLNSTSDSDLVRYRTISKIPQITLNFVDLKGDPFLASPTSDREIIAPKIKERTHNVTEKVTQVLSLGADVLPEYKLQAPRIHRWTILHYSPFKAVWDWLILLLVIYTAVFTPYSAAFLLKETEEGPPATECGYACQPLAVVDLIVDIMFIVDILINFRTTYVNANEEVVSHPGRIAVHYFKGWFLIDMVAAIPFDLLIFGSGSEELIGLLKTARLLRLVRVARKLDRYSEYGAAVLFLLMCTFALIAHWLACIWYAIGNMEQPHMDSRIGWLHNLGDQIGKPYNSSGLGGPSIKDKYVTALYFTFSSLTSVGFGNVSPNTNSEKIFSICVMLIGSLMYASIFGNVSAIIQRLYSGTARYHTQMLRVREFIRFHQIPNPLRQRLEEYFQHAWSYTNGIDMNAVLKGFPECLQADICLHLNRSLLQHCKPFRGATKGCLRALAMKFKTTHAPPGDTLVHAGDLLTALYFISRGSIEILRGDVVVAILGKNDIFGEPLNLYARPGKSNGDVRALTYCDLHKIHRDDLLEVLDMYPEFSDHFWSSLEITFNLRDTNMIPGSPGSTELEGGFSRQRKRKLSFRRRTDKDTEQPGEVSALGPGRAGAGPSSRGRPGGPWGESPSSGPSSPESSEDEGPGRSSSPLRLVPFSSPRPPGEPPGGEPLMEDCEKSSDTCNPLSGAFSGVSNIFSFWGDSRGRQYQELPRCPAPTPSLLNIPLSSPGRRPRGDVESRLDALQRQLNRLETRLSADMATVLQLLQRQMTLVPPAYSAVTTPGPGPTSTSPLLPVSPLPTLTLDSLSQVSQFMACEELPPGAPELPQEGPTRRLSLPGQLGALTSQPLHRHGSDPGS

This test concerns the target human ether-à-go-go-related gene (hERG) potassium channel (human, UniProt Q12809). Briefly: primary screen, population patch clamp on CHO cells stably expressing hERG; higher = less effect of the substance.
For the molecule `Cc1ccc(NC(=S)N(CCN(C)C)Cc2cc3cc(C)ccc3[nH]c2=O)cc1`, the “hERG current change (%, negative = inhibition) at 10uM” value is listed as -43.5%. On to `Br.COc1ccc(/C=N/N(C)C2=NCCN2)c(OC)c1OC`, for which the “hERG current change (%, negative = inhibition) at 10uM” value is 5.63%. For `COc1ccc(NC(=O)CN(C)Cc2cccs2)cc1Cl` the value was -15.7%; for `CCCCOC(=O)Nc1cc(Cl)ccc1C`, 1.24%; for `COc1ccc(-c2nc(CSCC(=O)N3CCN(C)CC3)c(C)o2)cc1OC`, 11.7%.

Take `COCCSc1nc2c(c(=O)[nH]c(=O)n2C)n1Cc1cccc(C)c1`: the “hERG current change (%, negative = inhibition) at 10uM” value was -45.6%.

Take `Cc1ccc(NC(=O)COC(=O)CCc2ccccc2)c(Cl)c1`: the “hERG current change (%, negative = inhibition) at 10uM” value was 27.1%. As for `CCN(CC)S(=O)(=O)c1ccc2oc(Nc3ccc(OC)cc3OC)nc2c1`, the figure is 9.24%; as for `CCOC(=O)c1ccc(N=Nc2c(C)c(C#N)c(O)[nH]c2=O)cc1`, 1.91%; as for `COc1cc2c(C(=O)OCCN(C)C)c(CSc3ccccc3)n(C)c2cc1Br`, 5.67%.

For the molecule `CCSc1ccccc1C(=O)NCCCn1ccnc1`, the “hERG current change (%, negative = inhibition) at 10uM” value stood at 10.2%. For `CCCc1ccc2oc(C(=O)N3CCC(O)CC3)c(C)c2c1` the value was -12.2%. For `Fc1ccccc1CN1CCN(c2ccc(Cl)cc2)CC1` the value was 1.71%. Consider `CC1(OC(=O)C2CCCC2)C(=O)C=C2C=C(c3ccsc3)N(C3CCCC3)C=C2C1=O` (centres unmarked), for which the “hERG current change (%, negative = inhibition) at 10uM” value is listed as -64.7%.

With `O=S(=O)(/C=C/c1cccc(Br)c1)N1CCOCC1`, the “hERG current change (%, negative = inhibition) at 10uM” value was -6.85%. As for `COc1cccc(NC(=O)CSc2nc3ccccc3c(=O)n2C)c1`, the figure is -7.76%; as for `CC(C)CC(=O)N1CCN(Cc2cccc(Cl)c2)CC1`, 7.42%; as for `Cc1cc(C)n(CCNC(=O)CC2C(=O)NCCN2Cc2ccccc2C(F)(F)F)n1` (centres unmarked), 8.81%.

With `O=C(CN1CCN(Cc2ccccc2)CC1)N/N=C/c1cccnc1`, the “hERG current change (%, negative = inhibition) at 10uM” value is reported as -12.8%. As to `N#Cc1ccc(NC(=O)CCc2ccc(S(=O)(=O)N3CCOCC3)cc2)cc1`, the “hERG current change (%, negative = inhibition) at 10uM” value was -51.5%.

Take `CC1CCN(C(=O)COC(=O)c2ccccc2NC(=O)c2ccco2)CC1`: the “hERG current change (%, negative = inhibition) at 10uM” value was -60.9%. As for `O=C(CCl)Nc1cccc(S(=O)(=O)NC2=NCCC2)c1`, the figure is -0.632%; as for `CCc1ccc(NC(=O)CC2C(=O)N(c3ccc(C)cc3)C(=O)N2C2CC2)cc1` (centres unmarked), -4.46%. For `CN(C)c1ccc(/C=C2\NC(=S)N(Cc3ccccc3)C2=O)cc1` the value was -0.668%. For `Cc1ccc(-c2nnc(N3CCN(C(=O)CSc4ncn[nH]4)CC3)c3ccccc23)cc1` the value was -32.6%.

As for `O=C1Nc2ccc(Br)cc2C(c2ccc(Cl)cc2)=NC1O` (centres unmarked), the “hERG current change (%, negative = inhibition) at 10uM” value is on record as -56.5%. For `FC(F)(F)c1cccc(N2CCN(c3nnnn3-c3ccccc3)CC2)c1` the value was -25.3%; for `Br.COC(=O)CN1C2=NCCCN2c2ccccc21`, -11.8%; for `CCOc1cc(CNc2ncn[nH]2)ccc1OCC(=O)NC(C)(C)C`, 5.22%. As for `Cc1ccc(S(=O)(=O)Nc2ccc3[nH]ccc3c2)cc1`, the figure is -9.71%; as for `CCN1CCN(C(=O)c2ccccc2N(C)S(=O)(=O)c2ccc(C)cc2)CC1`, 2.03%; as for `CCCc1c(O)nc(SCC(=O)O)[nH]c1=O`, 67.7%. As for `CC(=O)c1c(C)nc2ccccc2c1N`, the figure is -10.1%; as for `CCCCN(C)CCCNC(=O)CCn1nc(-c2ccccc2)ccc1=O`, -52.9%. As to `COc1ccc(-c2cc(-c3ccccc3)n3ncnc3n2)cc1`, the “hERG current change (%, negative = inhibition) at 10uM” value was -60.9%. As for `CCC(C(=O)OCCOCCN(CC)CC)c1ccccc1` (centres unmarked), the figure is 1.01%.

Consider `CC1(C)Cc2c(cnn2-c2ccc(F)cc2)C(NC(=O)c2ccoc2)C1` (centres unmarked), for which the “hERG current change (%, negative = inhibition) at 10uM” value was -89.1%. For `Cc1cc(S(=O)(=O)N2CCCC(N(C)CCc3ccccn3)C2)c(C)cc1Cl` (centres unmarked) the value was -71.6%. In the case of `CCCCN(C)CCNC(=O)CSCc1ccc(C)cc1.O=C(O)C(=O)O`, the “hERG current change (%, negative = inhibition) at 10uM” value is reported as -37.5%. As for `CCNC(=S)N/N=C1\CCCCc2ccccc21`, the figure is -3.93%; as for `O=[N+]([O-])c1cccc(/C=N/n2c(C3CCCCC3)n[nH]c2=S)c1`, 11.9%. As for `O=C1CC(c2ccccc2)CC(O)=C1C=NCCN1CCNCC1` (centres unmarked), the figure is 9.28%; as for `CSc1nnc(-c2ccco2)c(-c2ccco2)n1`, 2.75%; as for `COc1cccc(CC2(CO)CCCN(Cc3cn[nH]c3-c3cc(C)ccc3C)C2)c1` (centres unmarked), -59.2%.

Take `CCS(=O)(=O)N1CCC(C(=O)N2CCC3(CC2)OCCO3)CC1`: the “hERG current change (%, negative = inhibition) at 10uM” value came out at 6.65%. As for `Cc1ccccc1C(=O)NCCCc1ccccc1`, the figure is 12.5%. For `COc1ccccc1OCC(=O)NCCSCc1ccccc1Cl` the value was -22.6%; for `O=C(CSc1nnc(Nc2ccccc2)s1)NCC1CCCO1` (centres unmarked), -1.51%; for `Fc1ccccc1Nc1nc(NCc2ccco2)nc(N2CCOCC2)n1`, -15.8%. For `COc1ccc(Cc2noc(CN3CCN(C4CCc5ccccc5C4)CC3)n2)cc1OC` (centres unmarked) the value was -68.8%. `COC(=O)[C@@H]1Cc2c([nH]c3ccccc23)C(C)N1C(=O)c1ccccc1` (some centres unmarked): the “hERG current change (%, negative = inhibition) at 10uM” value is given as 3.27%. For `CS(=O)(=O)Nc1ccc(C2=NN(C(=O)c3ccccc3)C(c3cccs3)C2)cc1` (centres unmarked) the value was -59.6%; for `CCOc1ncccc1C(=O)OCC(=O)Nc1ccc(C)c(S(=O)(=O)N2CCOCC2)c1`, -27%. Take `C/C(CC(=O)Nc1cc(Cl)ccc1Cl)=N\NC(=O)c1ccco1`: the “hERG current change (%, negative = inhibition) at 10uM” value was determined as -6.6%.

On to `Cc1cc(C(=O)NC(C)c2ccccc2)c2cc(F)ccc2n1` (centres unmarked), for which the “hERG current change (%, negative = inhibition) at 10uM” value is listed as 3.06%. For `CS(=O)(=O)N1CCN(c2nc3ccc(Cl)cc3s2)CC1` the value was 5.72%; for `O=c1[nH]c2cc3c(cc2cc1CN(Cc1cccnc1)C(=S)NCc1ccco1)OCO3`, -52.5%. For `CCNc1nc(NCC)n2c(SCC(=O)Nc3ccccc3Cl)nnc2n1` the value was 11%; for `O=[N+]([O-])c1cc(C(F)(F)F)ccc1N1CCN(S(=O)(=O)c2ccc3ccccc3c2)CC1`, 9.11%. For `N#Cc1ccc(OCC(=O)N2CCN(S(=O)(=O)c3cccc(Cl)c3)CC2)cc1` the value was -71.4%; for `O=C(CNC(=O)c1ccco1)NCC(=O)OCc1ccc(C(=O)Oc2ccc(Cl)cc2)cc1`, 9.73%.

Take `CCN(CC)S(=O)(=O)c1cccc(NC(=S)NC(=O)/C=C/c2ccc(S(=O)(=O)N3CCOCC3)cc2)c1`: the “hERG current change (%, negative = inhibition) at 10uM” value is -6.82%. As for `COc1ccc(C(=O)NCc2cccnc2)cc1`, the figure is -1.7%. As for `S=C(c1ccc(-c2cccc(Cl)c2)o1)N1CCCCC1`, the figure is 21.7%; as for `COc1nc(-c2ccccc2)ccc1-c1noc(-c2cccnc2)n1`, 5.15%; as for `Cc1ccc(N2CCC(N3CCN(C)C(CCO)C3)CC2)cc1` (centres unmarked), 12.8%. In the case of `N#Cc1ccc(S(=O)(=O)N2CCCN(c3nc4ccc(Cl)cc4s3)CC2)cc1`, the “hERG current change (%, negative = inhibition) at 10uM” value is on record as -70.3%. As for `CC(=O)c1ccc(C(=O)NC2CC(C)(C)Cc3c2cnn3-c2ccccc2)cc1` (centres unmarked), the figure is -21.8%; as for `COc1ccc(NS(=O)(=O)c2cccc(Cl)c2)cc1S(=O)(=O)N1CCCCC1`, 7.81%. Consider `CCOC(=O)c1cn2nc(Oc3ccc(C#N)cc3)ccc2n1`, for which the “hERG current change (%, negative = inhibition) at 10uM” value is reported as -54.1%. As for `CCCN(CC(=O)Nc1ccccc1C)C(=O)Cc1c(C)nc2ccccc2c1C`, the figure is -77.4%; as for `CCCCn1c(=O)[nH]c(=O)c2c1nc(-c1ccc(-c3ccccc3)cc1)n2C`, 20.2%. Take `O=C(O)C(=O)O.c1cc2c(cc1OCCNC1CCCC1)CCC2`: the “hERG current change (%, negative = inhibition) at 10uM” value was 0.00128%.

Regarding `CCCc1nc2c(C)cc(C)cc2c(N)c1CC`, the “hERG current change (%, negative = inhibition) at 10uM” value was -59.2%. Regarding `Fc1ccccc1CSc1ncnc2sc3c(c12)CCCC3`, the “hERG current change (%, negative = inhibition) at 10uM” value was 2.75%. For `N#Cc1ccc(NC(=O)CN2CCCC2)cc1Cl` the value was 0.986%; for `COc1ccc(CN(CC(=O)NCc2ccccc2)C(=O)CCC(=O)Nc2ccccn2)cc1`, -21.1%; for `O=C(c1cccs1)N1CCN(c2ccc(F)cc2)CC1`, -9.63%. For `COc1ccc(C(=O)N2CCN(C(=O)Cc3ccccc3)CC2)cc1OC` the value was 5.3%; for `Cc1cc(NCCCN2CCOCC2)n2nc(C)c(-c3ccc(F)cc3)c2n1`, -31.1%.

Consider `COc1cc(C(C)=O)ccc1OCCN1CCC(Cc2ccccc2)CC1.O=C(O)C(=O)O`, for which the “hERG current change (%, negative = inhibition) at 10uM” value was -91%. For `COc1ccc(/C=C/C(=O)NC(=S)Nc2ccc(N3CCN(C(C)=O)CC3)cc2)cc1` the value was 12.2%. As for `Cc1cc(C)cc(Oc2c(C(F)(F)F)oc3cc(OCC(=O)O)ccc3c2=O)c1`, the figure is 4.25%; as for `COc1ccc(-c2cc(C(=O)NC3CCCC3)c3ccccc3n2)cc1`, -21.6%. For `COCC(C)n1c(SCc2ccc(C(=O)OC)o2)nc2ccccc2c1=O` (centres unmarked) the value was -8.61%; for `CSc1nc2sc(-c3ccccc3)cc2c(=O)n1N`, 17.4%; for `COCC(=O)N1CCN(c2ccc([N+](=O)[O-])cc2)CC1`, -62.7%. `COCc1c(C(=O)NCc2ccccc2CN2CCCC2)oc2ccccc12`: the “hERG current change (%, negative = inhibition) at 10uM” value is given as -66.4%. For `CCOc1ccc(S(=O)(=O)Nc2ccc(C(=O)N3CC(C)OC(C)C3)cc2)cc1` (centres unmarked) the value was 0.557%.
